Results as given in PubChem BioAssay (NCI).
Compounds without any hit were thinned out: in the full panel of roughly 79,000, 15% have a hit. A number with no mark means an inactive call. Activity calls are given as the source filed them. Cut-off read from the data, not from the text of the source: active = growth inhibition above about 70%; inactive = the rest.

Assays:
[1] = NCI Yeast Anticancer Drug Screen. Data for the rad50 strain (AID 155);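 note: 0% = growth of vehicle-only cultures of the same strain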; conditions: S. cerevisiae rad50 strain growth inhibition, hits give high values
In short: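 A DNA repair-deficient yeast mutant serves as the test organism; compound-induced growth inhibition is calculated against vehicle-treated cells.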

[2] = NCI Yeast Anticancer Drug Screen. Data for the mec2-1 strain (AID 157); conditions: S. cerevisiae mec2-1 strain, hits give high values
In short: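 Test agents were screened against the mec2-1 yeast strain, with defined DNA repair or cell cycle alteration. Growth was scored as inhibition against vehicle-only controls.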

[3] = NCI Yeast Anticancer Drug Screen. Data for the sgs1 mgt1 strain (AID 161);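 note: 0% = growth of cultures given vehicle only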; conditions: S. cerevisiae sgs1 mgt1 strain, hits give high values
In short: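 Genetically altered yeast, compound exposure, growth inhibition relative to vehicle.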

[4] = NCI Yeast Anticancer Drug Screen. Data for the cln2 rad14 strain (AID 165);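 note: 0% = growth equal to vehicle treated cultures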; conditions: S. cerevisiae cln2 rad14 strain, hits give high values
In short: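 Growth of compound-exposed yeast (cln2 rad14 genotype) measured and expressed as inhibition relative to vehicle.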

[5] = NCI Yeast Anticancer Drug Screen. Data for the bub3 strain (AID 167); conditions: S. cerevisiae bub3 mutant strain, hits give high values
In short: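 Inhibition values come from growth of compound-treated mutant yeast normalised to vehicle-treated controls.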

[6] = NCI Yeast Anticancer Drug Screen. Data for the mlh1 rad18 strain (AID 175); conditions: S. cerevisiae mlh1 rad18 strain growth inhibition, hits give high values
In short: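 In this whole-cell yeast screen, a strain with altered DNA damage repair is challenged with compound, and its growth is measured against matched vehicle-treated controls.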

[7] = at 5.0 µM (retest, dose inferred, filed as 0.5)
[8] = at 50.0 µM (retest, dose inferred, filed as 5.0)

Compound | growth inhibition [1, 7] | growth inhibition [1, 8] | growth inhibition ([1]; at 50.0 µM) | growth inhibition [2, 7] | growth inhibition [2, 8] | growth inhibition ([2]; at 50.0 µM) | growth inhibition [3, 7] | growth inhibition [3, 8] | growth inhibition ([3]; at 50.0 µM) | growth inhibition [4, 7] | growth inhibition [4, 8] | growth inhibition ([4]; at 50.0 µM) | growth inhibition [5, 7] | growth inhibition [5, 8] | growth inhibition ([5]; at 50.0 µM) | growth inhibition [6, 7] | growth inhibition [6, 8] | growth inhibition ([6]; at 50.0 µM)
S=C(NCCc1ccccn1)N/N=C/c1ccccn1 | 10% | 99% (active) | 76.5% (active) | -1% | 99% (active) | 84.9% (active) | 7% | 98% (active) | 88.3% (active) | -3% | 97% (active) | 89.8% (active) | -17% | 99% (active) | 90.4% (active) | 28% | 99% (active) | 91.5% (active)
COC(=O)c1nc(NC#N)[nH]c(=O)c1CCCCCc1cnc(NC#N)nc1 | -3% | 1% | -2.4% | -2% | -2% | 4.05% | -1% | 4% | -3.25% | -4% | 1% | 7% | 0% | -1% | -0.4% | 0% | -2% | -6.1%
CCCCCCCCCCCCCCCCN | 98% (active) | 97% (active) | 99% (active) | 20% | 99% (active) | 99.4% (active) | 99% (active) | 98% (active) | 99.2% (active) | 54% | 97% (active) | 98.8% (active) | 98% (active) | 98% (active) | 98.8% (active) | 98% (active) | 98% (active) | 98.7% (active)
C=C(CN1CCCC1)C(=O)c1ccc(OC)cc1 | -6% | 22% | 3.25% | 7% | 65% | 73% (active) | -8% | 55% | 44.4% | 31% | 81% (active) | -20.4% | -6% | 54% | -12% | 4% | 71% (active) | 46.6%
c1ccc(CC(Nc2cccnc2)c2ccccc2)cc1 (stereo not given) | 6% | 56% | 74.5% (active) | -13% | 24% | 22.6% | -2% | 74% (active) | 74.1% (active) | -1% | 28% | 21.9% | 24% | 40% | 56.1% | 1% | 60% | 75.3% (active)
Oc1cc2c(cc1C(Nc1ncccn1)c1ccc(F)cc1)OCO2 (stereo not given) | -1% | 46% | 17.9% | -1% | 40% | 15.7% | 0% | 77% (active) | 79.7% (active) | 4% | 24% | -12% | -1% | 64% | 44.1% | 0% | 74% (active) | 43.5%
CCOC(=O)C(Br)C(Br)c1cccc(Cl)c1 (stereo not given) | 53% | 99% (active) | 99.5% (active) | 64% | 99% (active) | 99.7% (active) | 84% (active) | 99% (active) | 99.8% (active) | 31% | 99% (active) | 99.4% (active) | 57% | 99% (active) | 99.8% (active) | 84% (active) | 99% (active) | 99.5% (active)
CC1SC2(C(=O)Nc3ccc([N+](=O)[O-])cc32)N(c2ccc(Cl)cc2)C1=O (stereo not given) | 7% | 97% (active) | 95.6% (active) | -2% | 97% (active) | 95.7% (active) | -1% | 98% (active) | 79.2% (active) | -1% | 97% (active) | 81.7% (active) | 12% | 98% (active) | 96.2% (active) | 6% | 98% (active) | 93.5% (active)
O=C1C2C3C=CC(C2C(=O)N1CN1CCOCC1)C1C2C(=O)N(CN4CCOCC4)C(=O)C2C31 (stereo not given) | -6% | -10% | 1.85% | 11% | 3% | 10.2% | -4% | -25% | -1.35% | -26% | -7% | 39% | 1% | -9% | -17.8% | -31% | -12% | 0.8%
O=C(Oc1c(I)ccccc1=O)c1ccc([N+](=O)[O-])cc1 | 39% | 98% (active) | 99.2% (active) | 57% | 99% (active) | 99.3% (active) | 73% (active) | 99% (active) | 99.3% (active) | 13% | 98% (active) | 99.2% (active) | 21% | 98% (active) | 99% (active) | 94% (active) | 99% (active) | 99.5% (active)
O=P(OCCCl)(OCCCl)C(Nc1cccc2ccccc12)c1ccccc1 (stereo not given) | 7% | 86% (active) | 91% (active) | -8% | 72% (active) | 91.4% (active) | 5% | 86% (active) | 88.5% (active) | -1% | 86% (active) | 87.5% (active) | 1% | 87% (active) | 86.7% (active) | 4% | 84% (active) | 90.2% (active)
Cc1ccc(S(=O)(=O)NCCCSCCO)cc1 | 6% | 45% | 80.2% (active) | -45% | 91% (active) | 84.4% (active) | -12% | 25% | 70.4% (active) | 9% | 57% | 74% (active) | -11% | 63% | 74.2% (active) | -1% | 90% (active) | 54.6%
O=C1c2cc(Br)ccc2NC1(c1c[nH]c2ccccc12)c1c[nH]c2ccccc12 | 98% (active) | 95% (active) | 91.8% (active) | 58% | 90% (active) | 94.8% (active) | 99% (active) | 96% (active) | 94.6% (active) | 98% (active) | 94% (active) | 93.2% (active) | 95% (active) | 95% (active) | 93.8% (active) | 99% (active) | 95% (active) | 92.8% (active)
COc1cc(Nc2ccc(O)cc2)c2ncccc2c1 | 34% | 93% (active) | 94.9% (active) | 18% | 97% (active) | 69.2% | 16% | 97% (active) | 94.7% (active) | 5% | 89% (active) | 21.1% | 7% | 94% (active) | 45.3% | 33% | 96% (active) | 94.5% (active)
O=C(N/N=C/c1ccccc1O)c1ccccc1-n1cccc1 | 52% | 64% | 53.6% | 30% | 53% | 36.6% | 43% | 81% (active) | 80% (active) | 32% | 49% | 45% | 41% | 71% (active) | 62.7% | 59% | 74% (active) | 63.1%
Cc1ccc(Nc2nc(C)c(C(=O)C/C(=N\NC(N)=S)C(=O)Nc3ccc(Cl)cc3C)s2)cc1 | -6% | 19% | 71.5% (active) | -12% | -3% | 17.2% | -3% | 11% | 82.3% (active) | -8% | 10% | 34.6% | -19% | 5% | 33% | 12% | -9% | 57.1%
CCOc1ccccc1C(=O)OCc1ccccc1 | -7% | 8% | 10.1% | -9% | 4% | 0.65% | -1% | 19% | 18.9% | 23% | -22% | 15.2% | 4% | -20% | 6.2% | -19% | 21% | 1.55%
CC(=O)C1=C(C)O/C(=C/c2ccc(Cl)cc2)C1=O | 27% | 94% (active) | 49.5% | 28% | 99% (active) | 32% | 34% | 99% (active) | 85.7% (active) | 34% | 90% (active) | 79% (active) | 31% | 99% (active) | 83.2% (active) | 34% | 98% (active) | 91.8% (active)
CC(SC1=CC(=O)c2c(O)ccc(O)c2C1=O)C(=O)O (stereo not given) | 9% | -19% | 22.6% | -4% | -2% | 11.8% | 19% | 5% | 19.9% | -5% | -6% | -27.6% | -6% | -5% | 4% | -5% | -6% | 25.1%
CCN(CC)CCCNc1cccc2ccc(OC)nc12 | 1% | 50% | 73.8% (active) | 0% | 24% | 13% | -9% | 60% | 66% | -1% | 33% | 32.7% | 2% | 40% | 51.8% | 4% | 28% | 53.5%
COc1ccc(Cc2ccccc2C(=O)O)c2ccccc12 | 97% (active) | 96% (active) | 99.1% (active) | 98% (active) | 98% (active) | 99.2% (active) | 97% (active) | 99% (active) | 99.5% (active) | 95% (active) | 96% (active) | 98.7% (active) | 96% (active) | 98% (active) | 98.9% (active) | 97% (active) | 98% (active) | 99% (active)
O=C(/C=C\C(=O)Nc1cccc(N(Cc2ccccc2)Cc2ccccc2)c1)Nc1cccc(N(Cc2ccccc2)Cc2ccccc2)c1 | -5% | 2% | 61.5% | -10% | -1% | 87.2% (active) | 0% | 5% | 85.5% (active) | 4% | 13% | 67% | -2% | 3% | 46.2% | -3% | 3% | 82% (active)
OC(CBr)c1cc(-c2ccccc2)nc2ccccc12 (stereo not given) | -3% | 98% (active) | -5.25% | -2% | 96% (active) | 18.1% | -3% | 97% (active) | 41.8% | -17% | 93% (active) | -24.7% | 1% | 99% (active) | 69.3% | -3% | 97% (active) | 28.2%
CC(=O)C1(O)C(Br)CC2C3CC=C4CC(O)CCC4(C)C3CCC21C (stereo not given) | 43% | 98% (active) | 90.3% (active) | 37% | 99% (active) | 79.5% (active) | 46% | 98% (active) | 86.4% (active) | 37% | 98% (active) | 87.9% (active) | 49% | 98% (active) | 85% (active) | 53% | 98% (active) | 83.8% (active)
CCCCCCCCCCCCCCCCSC(=NC)NC | 89% (active) | 99% (active) | 99.4% (active) | 98% (active) | 99% (active) | 99.2% (active) | 98% (active) | 100% (active) | 99.3% (active) | 25% | 99% (active) | 98.2% (active) | 84% (active) | 99% (active) | 99.1% (active) | 67% | 98% (active) | 98.7% (active)
